{"source": "paper PMC11006913", "experiment_in_all_cases": "PBM; 200 nM protein, PBS", "settings_in_all_cases": "dsDNA, one strand shown", "key": {"HOXB4 [1]": {"target": "HOXB4 (Homo sapiens, UniProt P17483 148-234)", "sequence (P17483 148-234)": "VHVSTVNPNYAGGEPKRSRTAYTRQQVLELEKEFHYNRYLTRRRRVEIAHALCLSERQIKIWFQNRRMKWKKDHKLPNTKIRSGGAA"}, "HOXA4 [2]": {"target": "HOXA4 (Homo sapiens, UniProt Q00056 201-287, W262R)", "sequence (Q00056 201-287 W262R)": "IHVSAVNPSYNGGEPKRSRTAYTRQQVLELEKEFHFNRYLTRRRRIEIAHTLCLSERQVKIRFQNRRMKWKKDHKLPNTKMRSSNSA"}, "HOXA4 [3]": {"target": "HOXA4 (Homo sapiens, UniProt Q00056 201-287, R217L)", "sequence (Q00056 201-287 R217L)": "as the sequence (Q00056 201-287 W262R) above, with R17L, R62W counted along it"}, "HOXB4 [4]": {"target": "HOXB4 (Homo sapiens, UniProt P17483 148-234, V174I)", "sequence (P17483 148-234 V174I)": "as the sequence (P17483 148-234) above, with V27I counted along it"}, "ALX3 [5]": {"target": "ALX3 (Homo sapiens, UniProt O95076 139-225, N203Q)", "sequence (O95076 139-225 N203Q)": "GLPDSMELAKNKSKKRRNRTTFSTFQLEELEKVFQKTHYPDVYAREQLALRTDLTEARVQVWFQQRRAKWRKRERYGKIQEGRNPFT"}, "HOXA4 [6]": {"target": "HOXA4 (Homo sapiens, UniProt Q00056 201-287)", "sequence (Q00056 201-287)": "as the sequence (Q00056 201-287 W262R) above, with R62W counted along it"}, "ALX3 [7]": {"target": "ALX3 (Homo sapiens, UniProt O95076 139-225)", "sequence (O95076 139-225)": "as the sequence (O95076 139-225 N203Q) above, with Q65N counted along it"}, "ALX3 [8]": {"target": "ALX3 (Homo sapiens, UniProt O95076 139-225, L168Q)", "sequence (O95076 139-225 L168Q)": "as the sequence (O95076 139-225 N203Q) above, with L30Q, Q65N counted along it"}, "ALX3 [9]": {"target": "ALX3 (Homo sapiens, UniProt O95076 139-225, L168V)", "sequence (O95076 139-225 L168V)": "as the sequence (O95076 139-225 N203Q) above, with L30V, Q65N counted along it"}, "HOXA4 [10]": {"target": "HOXA4 (Homo sapiens, UniProt Q00056 201-287, W262F)", "sequence (Q00056 201-287 W262F)": "as the sequence (Q00056 201-287 W262R) above, with R62F counted along it"}, "ALX3 [11]": {"target": "ALX3 (Homo sapiens, UniProt O95076 139-225, N203S)", "sequence (O95076 139-225 N203S)": "as the sequence (O95076 139-225 N203Q) above, with Q65S counted along it"}, "HOXA2 [12]": {"target": "HOXA2 (Homo sapiens, UniProt O43364 129-215, R185T)", "sequence (O43364 129-215 R185T)": "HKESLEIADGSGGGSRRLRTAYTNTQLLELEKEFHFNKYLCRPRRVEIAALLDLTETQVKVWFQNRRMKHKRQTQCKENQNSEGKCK"}, "HOXA2 [13]": {"target": "HOXA2 (Homo sapiens, UniProt O43364 129-215, R185K)", "sequence (O43364 129-215 R185K)": "as the sequence (O43364 129-215 R185T) above, with T57K counted along it"}, "HOXA2 [14]": {"target": "HOXA2 (Homo sapiens, UniProt O43364 129-215, Y150S)", "sequence (O43364 129-215 Y150S)": "as the sequence (O43364 129-215 R185T) above, with Y22S, T57R counted along it"}, "HOXA2 [15]": {"target": "HOXA2 (Homo sapiens, UniProt O43364 129-215)", "sequence (O43364 129-215)": "as the sequence (O43364 129-215 R185T) above, with T57R counted along it"}, "HOXA7 [16]": {"target": "HOXA7 (Homo sapiens, UniProt P31268 116-202)", "sequence (P31268 116-202)": "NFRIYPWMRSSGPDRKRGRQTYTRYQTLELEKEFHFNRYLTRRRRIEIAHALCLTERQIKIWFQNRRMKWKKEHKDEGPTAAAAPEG"}, "HOXB6 [17]": {"target": "HOXB6 (Homo sapiens, UniProt P17509 132-218, K202E)", "sequence (P17509 132-218 K202E)": "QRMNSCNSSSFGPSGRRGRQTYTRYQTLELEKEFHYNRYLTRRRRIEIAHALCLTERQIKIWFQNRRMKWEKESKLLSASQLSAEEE"}, "VAX1 [18]": {"target": "VAX1 (Homo sapiens, UniProt Q5SQQ9 86-172)", "sequence (Q5SQQ9 86-172)": "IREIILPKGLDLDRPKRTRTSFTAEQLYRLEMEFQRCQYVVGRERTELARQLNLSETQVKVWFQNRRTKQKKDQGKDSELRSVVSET"}, "VAX1 [19]": {"target": "VAX1 (Homo sapiens, UniProt Q5SQQ9 86-172, T142I)", "sequence (Q5SQQ9 86-172 T142I)": "as the sequence (Q5SQQ9 86-172) above, with T57I counted along it"}, "HOXA7 [20]": {"target": "HOXA7 (Homo sapiens, UniProt P31268 116-202, W177C)", "sequence (P31268 116-202 W177C)": "as the sequence (P31268 116-202) above, with W62C counted along it"}, "VAX1 [21]": {"target": "VAX1 (Homo sapiens, UniProt Q5SQQ9 86-172, K157R)", "sequence (Q5SQQ9 86-172 K157R)": "as the sequence (Q5SQQ9 86-172) above, with K72R counted along it"}, "HOXB6 [22]": {"target": "HOXB6 (Homo sapiens, UniProt P17509 132-218)", "sequence (P17509 132-218)": "as the sequence (P17509 132-218 K202E) above, with E71K counted along it"}, "HOXC9 [23]": {"target": "HOXC9 (Homo sapiens, UniProt P31274 178-260, K195R)", "sequence (P31274 178-260 K195R)": "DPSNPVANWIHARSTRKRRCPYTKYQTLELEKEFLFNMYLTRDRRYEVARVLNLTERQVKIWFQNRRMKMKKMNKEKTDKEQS"}, "HOXC9 [24]": {"target": "HOXC9 (Homo sapiens, UniProt P31274 178-260)", "sequence (P31274 178-260)": "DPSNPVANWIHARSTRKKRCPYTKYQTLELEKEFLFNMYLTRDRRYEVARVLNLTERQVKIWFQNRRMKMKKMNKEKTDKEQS"}, "MSX2 [25]": {"target": "MSX2 (Homo sapiens, UniProt P35548 130-214, R199I)", "sequence (P35548 130-214 R199I)": "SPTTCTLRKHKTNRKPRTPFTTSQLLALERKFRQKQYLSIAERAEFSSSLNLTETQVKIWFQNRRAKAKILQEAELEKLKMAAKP"}, "HOXC9 [26]": {"target": "HOXC9 (Homo sapiens, UniProt P31274 178-260, R193K)", "sequence (P31274 178-260 R193K)": "as the sequence (P31274 178-260) above, with R16K counted along it"}, "MSX2 [27]": {"target": "MSX2 (Homo sapiens, UniProt P35548 130-214)", "sequence (P35548 130-214)": "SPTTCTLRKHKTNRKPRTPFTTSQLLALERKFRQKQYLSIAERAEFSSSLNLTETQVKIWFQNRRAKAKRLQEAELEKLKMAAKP"}, "HOXC9 [28]": {"target": "HOXC9 (Homo sapiens, UniProt P31274 178-260, R222W)", "sequence (P31274 178-260 R222W)": "as the sequence (P31274 178-260) above, with R45W counted along it"}, "MSX2 [29]": {"target": "MSX2 (Homo sapiens, UniProt P35548 130-214, F161Y)", "sequence (P35548 130-214 F161Y)": "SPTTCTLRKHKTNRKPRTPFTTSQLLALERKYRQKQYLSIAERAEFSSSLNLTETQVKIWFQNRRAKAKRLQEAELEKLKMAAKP"}}}
{"sequence": "CAGGCCCC", "values": [{"measurement": "binding signal", "setting": "HOXB4 [1]", "value": "7.68 upbm affinity estimate (log intensity, higher = more binding, comparable within an allelic series)"}, {"measurement": "binding signal", "setting": "HOXA4 [2]", "value": "9.66 upbm affinity estimate (log intensity, higher = more binding, comparable within an allelic series)"}, {"measurement": "binding signal", "setting": "HOXA4 [3]", "value": "9.56 upbm affinity estimate (log intensity, higher = more binding, comparable within an allelic series)"}, {"measurement": "binding signal", "setting": "HOXB4 [4]", "value": "7.6 upbm affinity estimate (log intensity, higher = more binding, comparable within an allelic series)"}, {"measurement": "binding signal", "setting": "ALX3 [5]", "value": "7.7 upbm affinity estimate (log intensity, higher = more binding, comparable within an allelic series)"}, {"measurement": "binding signal", "setting": "HOXA4 [6]", "value": "9.7 upbm affinity estimate (log intensity, higher = more binding, comparable within an allelic series)"}, {"measurement": "binding signal", "setting": "ALX3 [7]", "value": "7.63 upbm affinity estimate (log intensity, higher = more binding, comparable within an allelic series)"}, {"measurement": "binding signal", "setting": "ALX3 [8]", "value": "7.69 upbm affinity estimate (log intensity, higher = more binding, comparable within an allelic series)"}, {"measurement": "binding signal", "setting": "ALX3 [9]", "value": "7.7 upbm affinity estimate (log intensity, higher = more binding, comparable within an allelic series)"}, {"measurement": "binding signal", "setting": "HOXA4 [10]", "value": "9.81 upbm affinity estimate (log intensity, higher = more binding, comparable within an allelic series)"}, {"measurement": "binding signal", "setting": "ALX3 [11]", "value": "7.69 upbm affinity estimate (log intensity, higher = more binding, comparable within an allelic series)"}]}
{"sequence": "TATAATGA", "values": [{"measurement": "binding signal", "setting": "HOXB4 [1]", "value": "13 upbm affinity estimate (log intensity, higher = more binding, comparable within an allelic series)"}, {"measurement": "binding signal", "setting": "HOXA4 [2]", "value": "10.5 upbm affinity estimate (log intensity, higher = more binding, comparable within an allelic series)"}, {"measurement": "binding signal", "setting": "HOXA2 [12]", "value": "12 upbm affinity estimate (log intensity, higher = more binding, comparable within an allelic series)"}, {"measurement": "binding signal", "setting": "HOXA4 [3]", "value": "11.9 upbm affinity estimate (log intensity, higher = more binding, comparable within an allelic series)"}, {"measurement": "binding signal", "setting": "HOXB4 [4]", "value": "13.5 upbm affinity estimate (log intensity, higher = more binding, comparable within an allelic series)"}, {"measurement": "binding signal", "setting": "HOXA2 [13]", "value": "12.8 upbm affinity estimate (log intensity, higher = more binding, comparable within an allelic series)"}, {"measurement": "binding signal", "setting": "HOXA4 [6]", "value": "13.6 upbm affinity estimate (log intensity, higher = more binding, comparable within an allelic series)"}, {"measurement": "binding signal", "setting": "HOXA2 [14]", "value": "10.9 upbm affinity estimate (log intensity, higher = more binding, comparable within an allelic series)"}, {"measurement": "binding signal", "setting": "HOXA4 [10]", "value": "11.2 upbm affinity estimate (log intensity, higher = more binding, comparable within an allelic series)"}, {"measurement": "binding signal", "setting": "HOXA2 [15]", "value": "12.1 upbm affinity estimate (log intensity, higher = more binding, comparable within an allelic series)"}]}
{"sequence": "ATAATGAC", "values": [{"measurement": "binding signal", "setting": "HOXB4 [1]", "value": "12.9 upbm affinity estimate (log intensity, higher = more binding, comparable within an allelic series)"}, {"measurement": "binding signal", "setting": "HOXA4 [2]", "value": "10.4 upbm affinity estimate (log intensity, higher = more binding, comparable within an allelic series)"}, {"measurement": "binding signal", "setting": "HOXA7 [16]", "value": "11.2 upbm affinity estimate (log intensity, higher = more binding, comparable within an allelic series)"}, {"measurement": "binding signal", "setting": "HOXB6 [17]", "value": "9.89 upbm affinity estimate (log intensity, higher = more binding, comparable within an allelic series)"}, {"measurement": "binding signal", "setting": "HOXA2 [12]", "value": "12.4 upbm affinity estimate (log intensity, higher = more binding, comparable within an allelic series)"}, {"measurement": "binding signal", "setting": "HOXA4 [3]", "value": "12.1 upbm affinity estimate (log intensity, higher = more binding, comparable within an allelic series)"}, {"measurement": "binding signal", "setting": "HOXB4 [4]", "value": "13.6 upbm affinity estimate (log intensity, higher = more binding, comparable within an allelic series)"}, {"measurement": "binding signal", "setting": "HOXA2 [13]", "value": "13.2 upbm affinity estimate (log intensity, higher = more binding, comparable within an allelic series)"}, {"measurement": "binding signal", "setting": "HOXA4 [6]", "value": "13.7 upbm affinity estimate (log intensity, higher = more binding, comparable within an allelic series)"}, {"measurement": "binding signal", "setting": "VAX1 [18]", "value": "12.6 upbm affinity estimate (log intensity, higher = more binding, comparable within an allelic series)"}, {"measurement": "binding signal", "setting": "VAX1 [19]", "value": "12.5 upbm affinity estimate (log intensity, higher = more binding, comparable within an allelic series)"}, {"measurement": "binding signal", "setting": "HOXA2 [14]", "value": "10.8 upbm affinity estimate (log intensity, higher = more binding, comparable within an allelic series)"}, {"measurement": "binding signal", "setting": "HOXA7 [20]", "value": "8.74 upbm affinity estimate (log intensity, higher = more binding, comparable within an allelic series)"}, {"measurement": "binding signal", "setting": "HOXA4 [10]", "value": "11.4 upbm affinity estimate (log intensity, higher = more binding, comparable within an allelic series)"}, {"measurement": "binding signal", "setting": "HOXA2 [15]", "value": "12.4 upbm affinity estimate (log intensity, higher = more binding, comparable within an allelic series)"}, {"measurement": "binding signal", "setting": "VAX1 [21]", "value": "12.3 upbm affinity estimate (log intensity, higher = more binding, comparable within an allelic series)"}, {"measurement": "binding signal", "setting": "HOXB6 [22]", "value": "11.7 upbm affinity estimate (log intensity, higher = more binding, comparable within an allelic series)"}]}
{"sequence": "CCGGACCA", "values": [{"measurement": "binding signal", "setting": "HOXB4 [1]", "value": "7.72 upbm affinity estimate (log intensity, higher = more binding, comparable within an allelic series)"}, {"measurement": "binding signal", "setting": "HOXC9 [23]", "value": "9.48 upbm affinity estimate (log intensity, higher = more binding, comparable within an allelic series)"}, {"measurement": "binding signal", "setting": "HOXB6 [17]", "value": "9.06 upbm affinity estimate (log intensity, higher = more binding, comparable within an allelic series)"}, {"measurement": "binding signal", "setting": "HOXB4 [4]", "value": "7.8 upbm affinity estimate (log intensity, higher = more binding, comparable within an allelic series)"}, {"measurement": "binding signal", "setting": "HOXC9 [24]", "value": "9.57 upbm affinity estimate (log intensity, higher = more binding, comparable within an allelic series)"}, {"measurement": "binding signal", "setting": "MSX2 [25]", "value": "9.46 upbm affinity estimate (log intensity, higher = more binding, comparable within an allelic series)"}, {"measurement": "binding signal", "setting": "HOXC9 [26]", "value": "9.51 upbm affinity estimate (log intensity, higher = more binding, comparable within an allelic series)"}, {"measurement": "binding signal", "setting": "MSX2 [27]", "value": "9.39 upbm affinity estimate (log intensity, higher = more binding, comparable within an allelic series)"}, {"measurement": "binding signal", "setting": "HOXC9 [28]", "value": "9.77 upbm affinity estimate (log intensity, higher = more binding, comparable within an allelic series)"}, {"measurement": "binding signal", "setting": "MSX2 [29]", "value": "9.4 upbm affinity estimate (log intensity, higher = more binding, comparable within an allelic series)"}, {"measurement": "binding signal", "setting": "HOXB6 [22]", "value": "8.79 upbm affinity estimate (log intensity, higher = more binding, comparable within an allelic series)"}]}
